Assay results reported in PubChem BioAssay (NCI).
The panel holds about 83,000 compounds, 20% with a hit somewhere; the sample as a whole holds those more often.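 Assay: single dose, 48 h. Readout: percent growth (0 = no net growth; negative = cell death). Active: <10.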 A number with no mark means an inactive call. Active and inactive are the calls of the source.

tested on: SNB-19 CNS; assay: NCI-60 one-dose screen, 48 h (100 = growth as untreated, 0 = no growth, -100 = all killed); conditions: 10 µM unless noted

Point of comparison: Cc1cc(C(=O)CSc2nc3ccccc3c(=O)[nH]2)c(C)n1C, growth 95.5%. Against it:
- COc1ccc2c(c1)NC(=O)CN2c1nc(NC2CC2)nc2ccccc12 — lower, 29.9%
- Nc1c(C(=O)Nc2cccc(Cl)c2Cl)sc2nc3c(cc12)C(=O)CCC3 — lower, 70.2%
- CC(=O)Nc1ccc(S(=O)(=O)N2C(=O)CCC2C(=O)Nc2ccc(Br)cc2)cc1 (centres undefined) — lower, 46.1%
- Nc1nc(-c2cc3ccccc3o2)cc(=O)c(=O)[nH]1 — lower, 86.6%
- Cc1nn(-c2ccc(Cl)cc2)c(=O)n1CCOc1ccccc1Cl — higher, 115%
- Cc1ccc(C2=NN(c3ccc(S(=O)(=O)NC(=O)NCc4ccccc4)cc3)C(c3ccc(N(C)C)cc3)C2)c(C)c1 (centres undefined) — lower, 54.8%
- O=C(/C=C/CN1CCOCC1)Nc1cc2c(Nc3cccc(Cl)c3F)ncnc2cc1OCCOC(F)F — lower, 81.7%
- COc1ccc(/C(=N/O)c2cc(OC)c(OC)c(OC)c2)c(OC)c1N — lower, 45.2%
- O=[N+]([O-])c1ccc(S(=O)(=O)N2CCN(c3ccnc4cc(Cl)ccc34)CC2)c([N+](=O)[O-])c1 — higher, 98.2%
- Cc1cc(N/C=c2\sc3ncnn3c2=O)no1 — lower, 95.2%
- O=C(Nc1ccc(F)c(Cl)c1)c1n[nH]c(=O)c2ccccc12 — higher, 104%
- CC1=C(C#N)C(C)(C)C(C#N)=C(C)N1 — higher, 95.9%

O=C(CCCn1c(=O)c2sc3ccccc3c2n2nnc(-c3ccccc3)c12)NCCc1cnc[nH]1 was tested, and the growth was -12.3% (active).
